# Records with an inconclusive call do not appear. The source made the active and inactive calls. How the source made its calls: active means hit-call score of the fitted dose curve at least 0.9, where 1 is the maximum; inconclusive means response in the unintended direction; inactive means score below 0.9.
# Experiment: STM_H9_OrnCyssISnorm_ratio: Stemina devTOX quickPredict H9 human embryonic stem cell (hESC)-based Assay for Ornithine (ORN):Cystine (CYSS) Ratio (AID 2283714)
# Protocol: STM_H9_secretome utilizes undifferentiated H9 cells to measure relative changes in two metabolites, ornithine (ORN) and cystine (CYSS) in the secretome, targeting a critical drop in the ORN/CYSS ratio as a biomarker for developmental toxicity.STM_H9_OrnCyssISnorm_ratio is one of 10 components calculated in the STM_H9_secretome assay. It is the ratio value of OrnISnorm_perc to CyssISnorm_perc.Data from the assay component STM_H9_OrnCyssISnorm_ratio was analyzed at the assay endpoint STM_H9_OrnCyssISnorm_ratio in the positive analysis fitting direction relative to DMSO as the negative control and baseline of activity. Using a type of binding reporter, gain or loss-of-signal activity can be used to understand relative metabolite change.
# H9 hESCs maintained in a pluripotent state were exposed to test compound for 72h with chemical replenishment with media replacement every 24h. Cell-conditioned media from the final 24-h treatment period was collected for analysis of the targeted biomarker, and cell viability of the corresponding cell layer was assessed. The chemical library was tested in blinded fashion. Each test plate included 1uM Methotrexate (MTX; Selleck Chemicals, Houston, Texas) as a positive reference, 5 nM MTX as a negative reference, 0.1% DMSO as the neutral (vehicle) control, and sample-level media blanks.H9 cell-conditioned media from the final 24-h treatment period was collected for analysis of the targeted biomarker and cell viability was measured from the corresponding cell layer. Cell viability was measured using the CellTiter-Fluor assay (Promega, Madison, Wisconsin) based on proteolytic cleavage of a substrate to fluorescent signal proportional to the number of living cells. The cell viability Relative Fluorescence Unit (RFU) was background corrected and normalized to mean RFU of the neutral control (0.1% DMSO). The collected H9-cell-conditioned media samples were processed for targeted biomarker analysis as described (Palmer et al., 2013). Briefly, spent media samples were deproteinized (40% acetonitrile) and processed for UPLC-HRMS. Data acquisition was performed using 4 separate UPLC-HRMS systems, consisting of an Agilent 1290 Infinity LC system (Agilent Technologies) interfaced with an Agilent high-resolution mass spectrometer (models G6520A, G6520B, G6530A, and G6224A). A Waters Acquity UPLC BEH Amide column (2.1mm x 50mm, 1.7lm particle size; Waters, Milford, Massachusetts) maintained at 40C was applied for separation of metabolites using a 6.5min solvent gradient with 0.1% formic acid in water and 0.1% formic acid in acetonitrile (1.0ml/min flow rate). Data were acquired using MassHunter Acquisition software (version B 04.00, Agilent Technologies). The extracted ion chromatogram (EIC) areas for ORN, CYSS, and their respective spike-in C13-standards were determined using the Agilent MassHunter Quantitative Analysis software, version B.05.00 or newer (Agilent Technologies), and data were normalized as described in Palmer et al. (2017).
Structure (SMILES),AC50,outcome
CCSC(=O)N(CC)C1CCCCC1,35.2 µM (active),–
CCCCCCCCCC[N+](C)(C)CCCCCCCCCC,1.94 µM (active),–
Clc1ccc(C(Cl)(Cl)Cl)cc1,86.5 µM (active),–
C=CC(=O)NCNC(=O)C=C,73.2 µM (active),–
CCC(=O)O[C@H]1CC[C@H]2[C@@H]3CCC4=CC(=O)CC[C@]4(C)[C@H]3CC[C@]12C,28.6 µM (active),–
CCCCCCOC(=O)c1ccccc1C(=O)OCCCCCC,3.69 µM (active),–
Nn1cnnc1,–,inactive
C1CC2OC2CC1C1CO1 (stereo not drawn),66.1 µM (active),–
Sc1ccccc1,–,inactive
CCNc1nc(NC(C)C)nc(SC)n1,33.3 µM (active),–
O=NN(c1ccccc1)c1ccccc1,–,inactive
CC1=C2C[C@H]3[C@@H](CC=C4C[C@@H](O)CC[C@@]43C)[C@@H]2CC[C@]12O[C@@H]1C[C@H](C)CN[C@H]1[C@H]2C,–,inactive
CCC(C)c1cc([N+](=O)[O-])cc([N+](=O)[O-])c1O (stereo not drawn),–,inactive
CO/C=C(/C(=O)OC)c1ccccc1COc1cccc(C(F)(F)F)n1,–,inactive
Clc1ccc(C(c2ccccc2Cl)C(Cl)(Cl)Cl)cc1 (stereo not drawn),69.9 µM (active),–
Cc1cc(O)ccc1Cl,–,inactive
ClC1=C(Cl)[C@]2(Cl)[C@@H]3[C@H]4C[C@H]([C@@H]5O[C@H]45)[C@@H]3[C@@]1(Cl)C2(Cl)Cl,72.4 µM (active),–
CCCCCCCCOC(=O)c1ccccc1C(=O)OCCCCCCCC,–,inactive

# Source: PubChem BioAssay (EPA / NIEHS)
